Laboratory results as given in PubChem BioAssay (NCATS).
Results filed as inconclusive are left out. Activity calls are given as the source filed them. Calls come from the whole dose curve; as a rule, active = well fitted cell-killing curve with a large enough effect; inconclusive = small, poorly fitted or top-dose-only effect, or effect the other way; inactive = no such curve, though single readings can be large or run the other way.

experiment: Quantitative High-Throughput drug screen in 47 multiple myeloma cell lines against the NCATS MIPE library collection: KHM11_PLB cell viability assay (AID 1918962); conditions: KHM11 myeloma cell viability, CellTiter-Glo ATP luminescence, 48 h; series mostly up to 45.8 µM; note: nearly all actives have a fitted effect of over 35% in size
Excerpt: PI: Beverly A. Mock Ph.D.
Laboratory of Cancer Biology and Genetics,
Center for Cancer Research, National Cancer Institute,
National Institute of Health, Bethesda, Maryland
Drug resistance and disease progression are common in multiple myeloma (MM) patients, underscoring the need for new therapeutic combinations. […] We hypothesized that effective combinations would reduce MYC expression and enhance p16 activity. […] These preclinical data identify potentially useful drug combinations for evaluation in drug-resistant MM and reveal potential mechanisms of combined drug sensitivity.
Described herein is the primary MIPE qHTS used to cherrypick compounds. Validated compounds were then further tested for potential synergistic activiy.
[1] Peat TJ, Gaikwad SM, Dubois W, Gyabaah-Kessie N, Zhang S, Gorjifard S, Phyo Z, Andres M, Hughitt VK, Simpson RM, Miller MA, Girvin AT, Taylor A, Williams D, D'Antonio N, Zhang Y, Rajagopalan A, Flietner E, Wilson K, Zhang X, Shinn P, Klumpp-Thomas C, McKnight C, Itkin Z, Chen L, Kazandijian D, Zhang J, Michalowski AM, Simmons JK, Keats J, Thomas CJ, Mock BA. Drug combinations identified by high-throughput screening promote cell cycle transition and upregulate Smad pathways in myeloma. Cancer Lett. 2023 Aug 1;568:216284. doi: 10.1016/j.canlet.2023.216284. Epub 2023 Jun 24. PMID: 37356470; PMCID: PMC10408729.
SEQUENCE No. (e.g., 1, 2, 3, etc.); […] (e.g., Cells, Incubation, Reagent, etc.); VALUE and DESCRIPTION.
1; Cells; 5 uL; white, solid bottom 1536-well Greiner assay plate.
2; Compounds; 23 nL; Kalypsis pin tool (Wako USA) equipped with a 1536-well pin head to transfer to the assay plates.
3; Incubation; 48 hours; 37C incubation.
4; Reagent;5uL; CellTiter Glo (Promega).
5; Detector; 425V; Luminescence; Viewlux PerkinElmer.
NOTES (numbers refer to Sequence numbers above)
1. The cell-based screening methods employed in this study were like those previously published. Briefly, the corresponding myeloma cell lines were screened in 1,536-well plates with 500 cells, 5-uL per well for inhibition of cell viability (assessed by measuring ATP levels with CellTiterGlo).
2. NCATS MIPE 4.0 library of approved and investigational drugs were added using the Kalypsis pin tool. Wells treated with DMSO only for 100% viability and media only wells for 0% viability were used as controls.
3. The assay plates were covered and incubated for 48 hours in a 37C, 5% CO2 incubator with controlled humidity.
4. After 48 hours, CellTilter-GloTM luminescent substrate mix (Promega) reagent was added to the assay plate and plates we incubated for 5 min at room temperature.
5. Signal was measured as median relative luminescence units on a ViewLux (PerkinElmer) multiplate reader.
[1] Heske CM, Davis MI, Baumgart JT, Wilson K, Gormally MV, Chen L, Zhang X, Ceribelli M, Duveau DY, Guha R, Ferrer M, Arnaldez FI, Ji J, Tran HL, Zhang Y, Mendoza A, Helman LJ, Thomas CJ. Matrix Screen Identifies Synergistic Combination of PARP Inhibitors and Nicotinamide Phosphoribosyltransferase (NAMPT) Inhibitors in Ewing Sarcoma. Clin Cancer Res. 2017 Dec 1;23(23):7301-7311. doi: 10.1158/1078-0432.CCR-17-1121. Epub 2017 Sep 12. PMID: 28899971; PMCID: PMC6636827.
Potency is the fitted concentration of half-maximal effect.

Row | SMILES | Potency
1 | CC(C)N(CCNC(=O)CN1CCCC1=O)C(C)C | inactive
2 | COc1ccc(C(=O)c2c(C)n(CCN3CCOCC3)c3cc(I)ccc23)cc1 | inactive
3 | CCCCCC[C@H]1C(=O)O[C@H](C)[C@H](NC(=O)c2cccc(NC=O)c2O)C(=O)O[C@@H](C)[C@@H]1OC(=O)CC(C)C | 0.105 µM (active)
4 | COc1cccc2c1[C@]13CCN(CC4CC4)[C@H](C2)[C@]1(OC)CCC(=O)C3 | inactive
5 | CN(C)[C@@H]1C(=O)C(C(N)=O)=C(O)[C@@]2(O)C(=O)C3=C(O)c4c(O)cccc4[C@@](C)(O)[C@H]3[C@H](O)[C@@H]12 | 7.43 µM (active)
6 | CCOC(=O)c1c(C(C#N)=CN)c2ccc(Cl)c(Cl)c2n1C | inactive
7 | CC(C)(C)c1cc(C=C(C#N)C#N)cc(Br)c1O | 14.8 µM (active)
8 | C[C@@H]1CC[C@@]2(OC1)O[C@H]1C[C@H]3[C@@H]4CC=C5C[C@@H](O[C@@H]6O[C@H](CO)[C@@H](O[C@@H]7O[C@@H](C)[C@H](O)[C@@H](O)[C@@H]7O)[C@H](O)[C@@H]6O[C@@H]6O[C@@H](C)[C@H](O)[C@@H](O)[C@@H]6O)CC[C@]5(C)[C@@H]4CC[C@]3(C)[C@@H]1[C@H]2C | 2.96 µM (active)
9 | c1ccc2c(CN3CCNCC3)cccc2c1 | inactive
10 | CC(=O)OCC1=C(C(=O)O)N2C(=O)[C@@H](N)[C@@H]2SC1 | inactive
11 | C[C@]12CC[C@H](O)CC1=CC[C@H]1[C@H]3CCC(=O)[C@@]3(C)CC[C@@H]12 | 14.8 µM (active)
12 | COc1ccc2c(c[n+](C)c3c4cc5c(cc4ccc23)OCO5)c1OC | 6.62 µM (active)
13 | CC(N[C@H]1C[C@H]1c1ccccc1)c1ccc2c(c1)OCCO2 (stereo not given in full) | inactive
14 | CCOC(=O)c1cncn1[C@H](C)c1ccccc1 | inactive
15 | COC1=C[C@@H]2[C@@H]3Cc4ccc(OC)c(O)c4[C@]2(CCN3C)CC1=O | 4.69 µM (active)
16 | c1ccc(CCCN2CCN(CCOC(c3ccccc3)c3ccccc3)CC2)cc1 | 16.6 µM (active)
17 | C[C@]12CCC(=O)C(O)=C1CC[C@@H]1[C@H]3CCC(=O)[C@@]3(C)CC[C@@H]12 | inactive
18 | CC(C)[C@]12O[C@@H]1[C@@H]1O[C@]13[C@]1(O[C@H]1C[C@@H]1C4=C(CC[C@@]13C)C(=O)OC4)[C@H]2O | inactive
19 | COC1=CC(C)=C[C@@H](C)[C@@H](O)[C@@H](C)CC(C)=CC=C[C@H](OC)[C@H]([C@@H](C)[C@@H](O)[C@H](C)[C@@]2(O)C[C@@H](O)[C@H](C)[C@@H](C(C)C)O2)OC1=O | 0.001 µM (active)
20 | CC[C@@]1(O)C(=O)OCc2c1cc1n(c2=O)Cc2cc3ccccc3nc2-1 | 0.235 µM (active)

Row | SMILES | Potency
21 | CC(C)(O)C(=O)Nc1ccc([N+](=O)[O-])c(C(F)(F)F)c1 | 20.9 µM (active)
22 | CCCC[N+]1(C)[C@H]2CC(OC(=O)[C@H](CO)c3ccccc3)C[C@H]1[C@H]1O[C@H]12 (stereo not given in full) | inactive
23 | Clc1ccccc1C(c1ccccc1)(c1ccccc1)n1cccn1 | inactive
24 | CC=C(C)C(=O)O[C@H]1C(C)=C2[C@@H]3OC(=O)[C@@](C)(O)[C@@]3(O)[C@@H](OC(=O)CCC)C[C@](C)(OC(C)=O)[C@@H]2[C@@H]1OC(=O)CCCCCCC | 0.332 µM (active)
25 | CN1CCN(c2ccc([N+](=O)[O-])c3no[n+]([O-])c23)CC1 | 14.8 µM (active)
26 | Oc1ccc2c3c1O[C@H]1c4[nH]c5c(c4C[C@@]4(O)[C@@H](C2)N(CC2CC2)CC[C@]314)C[C@@]1(O)[C@H]2Cc3ccc(O)c4c3[C@@]1(CCN2CC1CC1)[C@H]5O4 | inactive
27 | CCOP(=O)(OCC)C(C)NC(=O)N(CCCl)N=O (stereo not given) | inactive
28 | CSCC[C@@H](NC(=O)[C@@H](Cc1ccccc1)NC(=O)CNC(=O)CNC(=O)[C@@H](N)Cc1ccc(O)cc1)C(=O)O | inactive
29 | CCC(=O)OC1CCC2C3CCC4=CC(=O)CC[C@@]4(C)C3CC[C@]12C (stereo not given in full) | inactive
30 | O=c1cccc2n1CC1CNC[C@H]2C1 | inactive
31 | CC(=O)Nc1ccc(OC[C@](C)(O)C(=O)Nc2ccc([N+](=O)[O-])c(C(F)(F)F)c2)cc1 | inactive
32 | O=c1[nH]c2ccc(Cl)cc2c(N[C@@H]2CN3CCC2CC3)c1-c1nc2ccccc2[nH]1 | 0.235 µM (active)
33 | CC(C)N[C@@H]1CCn2c(=O)[nH]c3cccc(c32)[C@@H]1O | 13.2 µM (active)
34 | O=S(=O)(CC1CS1)c1ccc(Oc2ccccc2)cc1 (stereo not given) | 14.8 µM (active)
35 | Cc1c(C(=O)c2cccc3ccccc23)c2cccc3c2n1[C@H](CN1CCOCC1)CO3 | 16.6 µM (active)
36 | N#C[C@H](O[C@@H]1O[C@H](CO[C@@H]2O[C@H](CO)[C@H](O)[C@H](O)[C@H]2O)[C@H](O)[C@H](O)[C@H]1O)c1ccccc1 | 23.5 µM (active)
37 | Cc1[nH]nc2ccc(-c3cncc(OC[C@@H](N)Cc4c[nH]c5ccccc45)c3)cc12 | 0.132 µM (active)
38 | C=CCON=C(C[C@H]1O[C@@H]2O[C@]3(C)CC[C@@H]4[C@H](C)CC[C@@H]([C@H]1C)[C@@]24OO3)[C@H]1O[C@@H]2O[C@]3(C)CC[C@H]4[C@H](C)CC[C@@H]([C@@H]1C)[C@@]24OO3 | 0.418 µM (active)
39 | CC1=C(O)C(=O)C=C2C1=CC=C1[C@@]2(C)CC[C@@]2(C)[C@@H]3C[C@](C)(C(=O)O)CC[C@]3(C)CC[C@]12C | 0.743 µM (active)
40 | COc1cc2cc(c1Cl)N(C)C(=O)C[C@H](OC(=O)C(C)C)[C@]1(C)O[C@H]1[C@H](C)[C@@H]1C[C@@](O)(NC(=O)O1)[C@H](OC)C=CC=C(C)C2 | inactive
